PubChem BioAssay AID2620 (National Center for Advancing Translational Sciences (NCATS), 2010)
Results filed as inconclusive are left out. A number with no mark means an inactive call. The source made the active and inactive calls. The call rests on the fitted dose curve; in most records, active means well fitted curve in the direction sought with a large enough effect; inconclusive means small, poorly fitted or top-dose-only effect, or another doubt; inactive means no such curve, though single readings can be large or run the other way.

Target: Pyruvate kinase PKM (Homo sapiens) (UniProt P14618)
Assay: Secondary LDH Assay for Activators of Human Pyruvate Kinase M1 Isoform: for Probe SAR; further: % of control where 0% means no effect
Details: purified hPK-M1, LDH-coupled NADH fluorescence kinetic; series mostly up to 58.2 µM; activity change, negative = inhibition: at the top concentration
Source text: NIH Chemical Genomics Center [NCGC]
Matthew G. Vander Heiden, M.D., Ph.D. [Harvard Medical School, 77 Avenue Louis Pasteur, Boston, MA 02115]
Human pyruvate kinase […] (hPK-M1)enzyme was supplied as a highly purified (>95% pure) preparation from Harvard Medical School and a secondary assay was used to evaluate compounds. This assay couples the formation of pyruvate from […] using lactate dehydrogenase (LDH) and NADH. The depletion of NADH is followed in a fluorescent-based kinetic assay that follows the formation of pyruvate to lactate, as catalyzed LDH. Pyruvate kinase substrates, PEP and ADP, were present in the assay at 0.1 mM and 4 mM respectively. In this kinetic assay initial rates were determined by following the fluorescence of NADH depletion.
NCGC Assay Protocol Summary:
Three uL of substrate mix (final concentration, 50 mM Tris-Cl pH 8.0, 200 mM KCl, 15 mM MgCl2, 0.1 mM PEP, 4.0 mM ADP, and 0.2 mM NADH) was dispensed into black-solid 1536 well plates. 23 nL of compounds were delivered by a pin tool and 1 uL of enzyme mix (final concentrations, 10 nM hPK-M1 and 1 uM of LDH) was added. Plates were immediately placed in ViewLux (Perkin Elmer) and NADH fluorescence was determined at 30 second exposure intervals for between 3 and 6 minutes. Data were normalized to the uninhibited controls.

Pyruvate kinase PKM (Homo sapiens), sequence (P14618 whole entry, looked up, canonical isoform): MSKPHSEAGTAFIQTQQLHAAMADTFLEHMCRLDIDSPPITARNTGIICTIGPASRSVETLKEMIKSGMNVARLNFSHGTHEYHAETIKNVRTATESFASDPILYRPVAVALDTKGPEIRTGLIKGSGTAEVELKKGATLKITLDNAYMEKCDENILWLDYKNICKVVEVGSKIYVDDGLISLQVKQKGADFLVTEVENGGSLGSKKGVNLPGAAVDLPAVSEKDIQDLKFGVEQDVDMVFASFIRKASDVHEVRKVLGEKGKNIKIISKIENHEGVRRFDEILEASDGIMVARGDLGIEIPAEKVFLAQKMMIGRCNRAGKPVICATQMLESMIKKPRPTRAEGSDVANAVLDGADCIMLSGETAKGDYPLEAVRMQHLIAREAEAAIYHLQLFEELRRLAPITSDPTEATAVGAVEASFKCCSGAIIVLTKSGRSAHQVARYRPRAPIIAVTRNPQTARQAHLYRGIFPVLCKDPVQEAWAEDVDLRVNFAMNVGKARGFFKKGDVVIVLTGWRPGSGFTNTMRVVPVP

Row | SMILES | activity change, negative = inhibition | outcome
1 | O=C1c2ccccc2C(=O)N1c1ccccn1 | -0.541% | 
2 | CN(C)c1cccc(S(=O)(=O)N2CCCN(S(=O)(=O)c3ccc4c(c3)OCCO4)CC2)c1 | 8.35% | 
3 | Cc1ccc(N[S+](=O)([O-])c2cc3c(cc2CCc2ccccc2)NC(=O)CO3)cc1C | 3.8% | 
4 | Cc1ccc(NS(=O)(=O)c2cc3c(cc2C)OCC(=O)N3)cc1C | 1.24% | 
5 | Cc1ccc(NS(=O)(=O)c2cccc(F)c2)cc1C | 4.61% | 
6 | COc1cccc(OC2=NS(=O)(=O)c3ccccc32)c1 | 7.2% | 
7 | Cc1cc2c(s1)c1cnn(Cc3ccccc3F)c(=O)c1n2C |  | inactive
8 | Cc1ccc(NS(=O)(=O)c2cc3c(cc2C)NC(=O)CO3)cc1C | 16.5% | 
9 | Cc1ccc(C)c(OC2=NS(=O)(=O)c3ccccc32)c1 | -2.31% | 
10 | Nc1cc(S(=O)(=O)N2CCN(S(=O)(=O)c3ccc4c(c3)OCCO4)CC2)ccn1 | -1.52% | 
11 | O=C1CCc2cc(S(=O)(=O)Nc3cc(F)cc(Cl)c3)c(F)cc2N1 | 2.41% | 
12 | Cc1ccc(NS(=O)(=O)c2cc3c(cc2-c2ccccc2)NC(=O)CO3)cc1C | -1.77% | 
13 | Cc1ccc(NS(=O)(=O)c2cc3c(cc2Br)NC(=O)CO3)cc1C | 4.41% | 
14 | Cc1ccc(NS(=O)(=O)c2cccc(C(=O)O)c2)cc1C | 8.05% | 
15 | CSc1cc2c(s1)c1cnn(Cc3cccc(O)c3)c(=O)c1n2C | 7.87% | 
16 | O=C1c2ccccc2C(=O)N1c1ccc2ccccc2n1 | -5.97% | 
17 | CCNc1cccc(S(=O)(=O)N2CCCN(S(=O)(=O)c3ccc4c(c3)OCCO4)CC2)c1 | 7.36% | 
18 | O=C1CCc2cc(S(=O)(=O)Nc3cccc(Br)c3)ccc2N1 | -0.337% | 
19 | Cc1ccc(NS(=O)(=O)c2ccc3c(c2)N(C)CCO3)cc1C | 6.74% | 
20 | O=C1c2ccccc2C(=O)N1c1cccc2ccncc12 | -5.12% | 

Row | SMILES | activity change, negative = inhibition | outcome
21 | Cc1ccc(NS(=O)(=O)c2ccc3c(c2)CC(=O)N3)cc1C | 2.06% | 
22 | O=C1CCc2cc(S(=O)(=O)Nc3ccccc3-c3ccccc3)ccc2N1 | 6.2% | 
23 | CNc1cccc(S(=O)(=O)N2CCCN(S(=O)(=O)c3ccc4c(c3)OCCO4)CC2)c1 | 4.62% | 
24 | CC(=O)N1CCc2cc(S(=O)(=O)Nc3ccc(C)c(C)c3)ccc21 | 8.26% | 
25 | Cc1ccc(NS(=O)(=O)c2ccc(N3CCCC3=O)cc2)cc1C | 3.2% | 
26 | CCCCN1C(=O)c2ccccc2C1=O | -2.66% | 
27 | Cc1ccc(NS(=O)(=O)c2cccc(Cl)c2)cc1C | 4.63% | 
28 | Cc1ccc(NS(=O)(=O)c2ccc(F)cc2)cc1C | 2.07% | 
29 | O=C1CCc2cc(S(=O)(=O)Nc3cccc(Cl)c3)ccc2N1 | -3.53% | 
30 | Cc1nc(-c2ccc(S(=O)(=O)Nc3ccc(C)c(C)c3)s2)cs1 | 19.5% | 
31 | O=C1CCc2cc(S(=O)(=O)Nc3ccc4c(c3)OCCO4)ccc2N1 | 4.89% | 
32 | Cc1ccc(NS(=O)(=O)c2cc3c(cc2Cl)CCC(=O)N3)cc1C | 3.19% | 
33 | O=C1CCc2cc(S(=O)(=O)Nc3cccnc3)ccc2N1 | -5.72% | 
34 | O=C1CCc2cc([S+](=O)([O-])Nc3ccc(N[S+](=O)([O-])c4ccc5c(c4)CCC(=O)N5)cc3)ccc2N1 | -2.5% | 
35 | Cc1c(Cl)cccc1NS(=O)(=O)c1cc2c(cc1Cl)CCC(=O)N2 | 2.07% | 
36 | Cc1ccc(NS(=O)(=O)c2cc3c(cc2Cl)NC(=O)C3)cc1C | -4.8% | 
37 | O=C1c2ccccc2C(=O)N1c1cccc2cnccc12 | -2.27% | 
38 | Cc1ccc2nc(-c3ccc(C)o3)c(Nc3ccc(Cl)cc3)n2c1 | -22% | 
39 | O=C1c2ccccc2C(=O)N1Cc1cccnc1 | -1.54% | 
40 | Cc1ccc(-c2nc3ccc(Cl)cn3c2Nc2ccccc2)o1 | 8.02% | 
